Here are results for 40 compounds from PubChem BioAssay (NCATS).

Results filed as inconclusive are left out. Where a call stands in place of a potency, no number is given. Calls of active or inactive are those of the source. Calls come from the whole dose curve; as a rule, active = well fitted activation curve with a large enough effect; inconclusive = small, poorly fitted or top-dose-only effect; inactive = no such curve, though single readings can be large or run the other way.

The experiment is described as follows: Validation screen for small molecules that induce genotoxicity in human embryonic kidney (HEK293T) cells expressing luciferase-tagged ELG1 (AID 493106). Conditions: luminescence; series mostly up to 46.1 µM. The text has this: NIH Molecular Libraries Probe Production Network [MLPCN]
NIH Chemical Genomics Center [NCGC]
Assay Provider: Kyungjae Myung, NHGRI, NIH
Keywords: MLPCN, qHTS, NCGC, genotoxicity, cancer
Cancer cells divide rapidly compared to normal cells in the body. During cell division, cancer cells need to duplicate their genome by DNA replication. The failure of genome duplication leads to cancer cells' death. Therefore, inhibitors of DNA replication could specifically kill cancer cells. Based on this concept, many chemotherapeutic agents were developed and have been used to treat cancer patients. However, there are a limited number of agents available in the clinical setting, and some of those that do exist have low efficacy and severe side effects. Therefore, if we can find the compounds that effectively block DNA replication either by directly damaging DNA or by inhibiting other cellular mechanisms, the options for cancer treatment will be broadened. With this in mind, we developed a quantitative high-throughput ELG1-luciferase reporter gene assay. Since the level of human ELG1 protein is enhanced in response to genetic stresses, increases in luciferase activity can be used to identify compounds that cause genetic stress.
For genotoxicity screening, 2,000 cells in 5 uL/well were dispensed into white, solid-bottom 1536-well plates using a solenoid-based dispenser. Following transfer of 23 nL compound or DMSO vehicle by a pin tool, the plates were incubated 16 hr at 37 °C and 5% CO2. 5 ul ONE-Glo (Promega) was then added to each plate and following a 30 min incubation at room temperature, luciferase activity was quantified on a ViewLux CCD-based plate reader.
Turning to `COc1ccc(OC)c(C(O)C(C)N)c1` (stereo not given), the Potency result is “inactive”. Next, `NCC(O)c1cc(O)c(O)cc1F` (stereo not given): “inactive”; `C[N+](C)(C)CC#CCN1CCCC1=O`: “inactive”.

For `C[N+](C)(C)CCOC(=O)CBr`, the Potency result was “inactive”.

Consider `CCN1C[C@@]2(COC)C3[C@@H](OC)C4[C@@H]1C3([C@@H]1C[C@]3(O)[C@H](OC(=O)c5ccccc5)[C@@H]1[C@]4(OC(C)=O)[C@@H](O)[C@@H]3OC)[C@H](OC)C[C@H]2O`, for which the Potency result was “inactive”.

`COc1ccc(CNC(=O)/C=C/c2ccc3[nH]cc(CCN(C)C)c3c2)cc1`: the Potency entry was “inactive”. Turning to `NC(N)=Nc1ccc2[nH]c3c(c2c1)C[C@@]1(O)[C@H]2Cc4ccc(O)c5c4[C@@]1(CCN2CC1CC1)[C@H]3O5`, the Potency result is “inactive”. For `NC(CCCCCP(=O)(O)O)C(=O)O` (stereo not given) the value was “inactive”; for `CCS(=O)(=O)Nc1cccc(C(=C2CCCCC2)c2cnc[nH]2)c1`, “inactive”; for `NC(Cc1cc(O)c(O)cc1O)C(=O)O` (stereo not given), “inactive”. Consider `CCCn1c(C)c(C(=O)c2ccc3ccccc3c2)c2ccccc21`, for which the Potency result is “inactive”. For `C[C@H](Cc1ccc2c(c1)OC(C(=O)O)(C(=O)O)O2)NC[C@H](O)c1cccc(Cl)c1` the value was “inactive”; for `NNC(N)=O`, “inactive”.

For `Cc1sc2ccccc2c1CC1=NCCN1`, the Potency entry was “inactive”. Next, `C=CCN1CCC23c4c5ccc(O)c4O[C@H]2C(=O)CC[C@@]3(O)C1C5` (stereo not given in full): “inactive”; `NC(=O)COc1c(F)cc(SCCNS(=O)(=O)c2ccccc2)cc1F`: “inactive”; `O=C(O)c1cc[c]([Hg][Cl])cc1`: “inactive”.

`CCCN(CCC)[C@H]1CCc2c(F)ccc(O)c2C1`: the Potency entry is “inactive”.

For the compound `Cc1c2ccncc2c(C)c2c1[nH]c1ccccc12`, the Potency entry was “inactive”. Next, `C[N+]1(C)CCOC(O)(c2ccc(-c3ccc(C4(O)C[N+](C)(C)CCO4)cc3)cc2)C1` (stereo not given): “inactive”. Next, `C[C@H](N)CN1CCc2ccc(Br)cc21`: “inactive”. As to `Cc1o[nH]c(=O)c1CC(N)C(=O)O` (stereo not given), the Potency entry is “inactive”. For `CN(N=O)c1cc(O)ccc1O` the value was “inactive”; for `CCOC(=O)c1ncn2c1[C@@H]1CCCN1C(=O)c1cc(OC)ccc1-2`, “inactive”; for `CC(C)(C)c1cc(C=C(C#N)C#N)cc(C(C)(C)C)c1O`, “inactive”. Turning to `c1ccc2cc(CC3=NCCN3)ccc2c1`, the Potency result is “inactive”. For `O=S1(=O)N(CCN2CC=C(c3c[nH]c4cc(F)ccc34)CC2)c2cccc3c2N1CCC3` the value was “inactive”; for `COc1ccc2c(c1)[C@@]13CCCC[C@H]1[C@@H](C2)NCC3`, “inactive”; for `NNC(=O)c1ccc(O)cc1`, “inactive”.

For the compound `CN(C(=O)Cc1ccc(Cl)c(Cl)c1)C(CN1CCCC1)c1cccc(OCC(=O)O)c1` (stereo not given), the Potency result is “inactive”. Next, `c1ccc2c(N3CCNCC3)cccc2c1`: “inactive”; `Cc1[nH]c2ccc(O)cc2c1CCN`: “inactive”. Take `C[N+]1(C)C2CCC1CC(OC(=O)c1c[nH]c3ccccc13)C2` (stereo not given): the Potency entry is “inactive”. For `CCn1cnc2c(Nc3cccc(Cl)c3)nc(N[C@@H]3CCCC[C@@H]3N)nc21`, the Potency entry is “inactive”.

For the compound `COc1ccc2c(c1O)-c1cccc3c1[C@@H](C2)N(C)CC3`, the Potency entry was “inactive”.

As to `C#CCN[C@H](C)Cc1ccccc1`, the Potency entry was “inactive”.

As to `N[C@@H](CCl)C(=O)O`, the Potency result is “inactive”. `Clc1ccc(N2CC3CCC(C2)N3)nn1`: the Potency entry is “inactive”. For `CC(C)(C)c1o[nH]c(=O)c1CC(N)C(=O)O` (stereo not given), the Potency result is “inactive”. On to `N[C@@H](Cn1ccc(=O)[nH]c1=O)C(=O)O`, for which the Potency result was “inactive”.
